Activity calls are given as the source filed them.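 The calls were made as follows: active = Her2 level under about 52% in both replicate screens, with viability over 70% of control (limit read from the data); inconclusive = Her2 under the limit in one screen only, or viability under 70%; inactive = Her2 level above the set limit.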
test system: not listed separately; test: Her2 expression decrease, cell viability multiplex – SKBR3 breast tumor cells, AlphaScreen, ATP viability, primary screen (AID 461); conditions: SKBR3 Her2 protein level, 18-24 h, measured here: SKBR3 viability, ATP luminescence, at 10 µM;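 as to Her2 level: lower value means less Her2 protein in the cells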;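 as to viability: percent of carrier control wells set as 100% viability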

SMILES	viability
FC(F)(F)c1cccc(N2CCN(c3nnnn3-c3ccccc3)CC2)c1	85%
COC(=O)c1cc2oc(C)cc2n1CC(=O)Nc1ccc(C)c(C)c1	85.5%
Cc1cc2oc(=O)cc(C)c2c(=O)o1	101%
CC(Oc1ccc(Cl)cc1Cl)C(=O)Nc1ncccn1 (stereo not given)	93.5%
CC(C(=O)NCCCN1CCOCC1)n1cccc1C(=O)c1ccccc1 (stereo not given)	90%
CC(C)(C)NCc1cc2ccccc2[nH]c1=O	90%
Cc1ccc(-c2noc(-c3ccccc3C(=O)NCC3CCCO3)n2)cc1 (stereo not given)	91%
Cc1cc(Nc2ccc(C(=O)O)cc2)n2nc(C)nc2n1	101%
O=C(CSc1nnnn1C1CCCCC1)N1CCc2ccccc21	91%
Cc1cc(C)c2c(n1)nn1c(N3CCN(c4cccc(Cl)c4)CC3)cc(C)nc21	98.5%
CC(=O)NC(Cc1cc(C)ccc1C)C(=O)N1CCN(C(=O)Nc2ccc(C(C)=O)cc2)CC1 (stereo not given)	102%
Cc1nnc(SCCn2c(N3CC(C)CC(C)C3)nc3c2c(=O)n(C)c(=O)n3C)s1 (stereo not given)	106%
CC(C)CCNC(=O)NC(=O)CN1C(=O)NC2(CCCCC2)C1=O	90%
COc1ccc(C(=O)Nc2cccc(-c3nc4ncccc4o3)c2C)cc1OC	99%
Cc1ccc(S(=O)(=O)NCC2CCC(C(=O)NCCCN3CCOCC3)CC2)cc1 (stereo not given)	89.5%
Cc1ccc(NC(=O)CSc2nnc(-c3ccncc3)n2C)cc1C	90%
O=C(OCC#CCSc1nnc(-c2ccncc2)o1)c1cccs1	118%
O=C(NCc1cccnc1)C1c2ccccc2C(=O)N1Cc1ccco1 (stereo not given)	94.5%
CCc1nnc(NC(=O)CSc2nnc3scc(-c4ccc(C)cc4)n23)s1	100%
CC(C)(C)C(=O)Oc1cc(N)n(S(=O)(=O)c2ccccc2)n1	93.5%

SMILES	viability
Cc1cnc(NC(=O)CSc2nc3ccccc3c(=O)[nH]2)s1	89.5%
O=C(CCN1C(=O)c2ccccc2C1=O)OCN1C(=O)c2ccccc2C1=O	95%
CCOC(=O)CNC(=O)c1c(C)nn(-c2ccccc2)c1Cl	98.5%
COc1ccc(NC(=O)CN2CCN(CC(=O)Nc3cc(OC)cc(OC)c3)CC2)cc1	79%
CCCn1nc(NS(=O)(=O)c2ccccc2)c2cc3ccccc3nc21	91.5%
CCOC(=O)C1=C(C)NC(C)=C(C(=O)OCC)C1c1cc(N)ccc1OC(F)F	78.5%
CC1=C(C(=O)OCc2ccccc2)C(c2ccc(C)o2)C2=C(CCCC2=O)N1 (stereo not given)	72%
O=C(Nc1ccccc1-c1ccccc1)NC1CCN(CC(=O)N2CCOCC2)CC1	98%
CCN(C1CCCCC1)S(=O)(=O)c1ccc(OC)c(C)c1	99%
Cc1ccccc1N(C)S(=O)(=O)c1ccc2[nH]cc(C(=O)NCC3CCCO3)c(=O)c2c1 (stereo not given)	83%
COc1ccc(N2C(=O)CC(N3CCN(c4ccccc4F)CC3)C2=O)cc1 (stereo not given)	88%
COc1cc(OC)cc(-n2nnnc2SCC(=O)N2CCCC2)c1	87%
O=C(O)c1cc(Cl)c(Cl)cc1C(=O)N1CCCC1	97.5%
Nn1c(CSc2nc3ccccc3o2)nnc1CSc1nc2ccccc2o1	86%
CN=C1CC(C)(C)CC(=O)/C1=C(/O)CCC(=O)NC	104%
CCOC(=O)c1ccc(NC(=O)c2ccc(NS(C)(=O)=O)cc2)cc1	97%
CCN(CC)CCCN(Cc1cc2cc(OC)ccc2[nH]c1=O)C(=O)Nc1ccccc1	90%
O=C(COC(=O)CCC(=O)c1cccs1)NCc1ccco1	98%
O=C(Cn1cnc2ccccc2c1=O)NCCC(=O)N1CCN(Cc2ccccc2)CC1	89%
CC(C)C(c1nnnn1CC1CCCO1)N1CCN(Cc2ccc3c(c2)OCO3)CC1 (stereo not given)	102%

molecular target: Receptor tyrosine-protein kinase erbB-2 (Homo sapiens) (UniProt P04626); test: as above; conditions: 18-24 h, at 10 µM, stronger effect = lower value
Sequence (P04626 whole entry, looked up): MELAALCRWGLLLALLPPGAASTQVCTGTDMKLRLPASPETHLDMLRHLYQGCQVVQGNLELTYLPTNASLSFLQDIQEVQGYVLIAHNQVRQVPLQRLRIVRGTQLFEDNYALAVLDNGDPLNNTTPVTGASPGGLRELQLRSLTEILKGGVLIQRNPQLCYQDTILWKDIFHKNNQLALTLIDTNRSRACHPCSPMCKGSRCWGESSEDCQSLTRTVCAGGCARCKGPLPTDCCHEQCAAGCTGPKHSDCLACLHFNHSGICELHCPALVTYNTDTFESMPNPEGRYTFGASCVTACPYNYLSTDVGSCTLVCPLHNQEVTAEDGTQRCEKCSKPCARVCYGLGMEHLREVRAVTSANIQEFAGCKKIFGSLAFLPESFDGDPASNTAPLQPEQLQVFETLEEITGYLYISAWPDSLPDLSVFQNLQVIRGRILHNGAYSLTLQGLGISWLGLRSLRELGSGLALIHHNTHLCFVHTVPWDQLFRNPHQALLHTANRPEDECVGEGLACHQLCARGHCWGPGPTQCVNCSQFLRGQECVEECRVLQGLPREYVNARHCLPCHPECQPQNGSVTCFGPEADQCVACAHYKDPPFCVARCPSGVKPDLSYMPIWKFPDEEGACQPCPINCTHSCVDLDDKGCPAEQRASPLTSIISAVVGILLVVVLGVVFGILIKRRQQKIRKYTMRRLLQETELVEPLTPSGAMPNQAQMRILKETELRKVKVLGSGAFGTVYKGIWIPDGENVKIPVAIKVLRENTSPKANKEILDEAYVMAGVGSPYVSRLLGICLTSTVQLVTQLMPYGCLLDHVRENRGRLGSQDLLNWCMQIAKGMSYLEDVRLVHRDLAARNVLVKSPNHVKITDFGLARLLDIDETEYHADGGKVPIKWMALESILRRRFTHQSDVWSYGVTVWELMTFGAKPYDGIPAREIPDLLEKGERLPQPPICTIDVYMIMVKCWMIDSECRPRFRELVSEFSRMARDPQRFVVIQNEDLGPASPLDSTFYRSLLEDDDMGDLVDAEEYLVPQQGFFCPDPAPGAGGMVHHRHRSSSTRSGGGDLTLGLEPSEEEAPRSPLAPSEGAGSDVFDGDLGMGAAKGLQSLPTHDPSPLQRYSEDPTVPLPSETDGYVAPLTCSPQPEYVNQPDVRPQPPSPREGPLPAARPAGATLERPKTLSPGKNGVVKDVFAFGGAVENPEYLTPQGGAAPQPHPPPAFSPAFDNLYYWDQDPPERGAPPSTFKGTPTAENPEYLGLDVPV

SMILES	Her2 level
FC(F)(F)c1cccc(N2CCN(c3nnnn3-c3ccccc3)CC2)c1	88.5% (inactive)
COC(=O)c1cc2oc(C)cc2n1CC(=O)Nc1ccc(C)c(C)c1	83% (inactive)
Cc1cc2oc(=O)cc(C)c2c(=O)o1	136% (inactive)
CC(Oc1ccc(Cl)cc1Cl)C(=O)Nc1ncccn1 (stereo not given)	108% (inactive)
CC(C(=O)NCCCN1CCOCC1)n1cccc1C(=O)c1ccccc1 (stereo not given)	76.5% (inactive)
CC(C)(C)NCc1cc2ccccc2[nH]c1=O	74.5% (inactive)
Cc1ccc(-c2noc(-c3ccccc3C(=O)NCC3CCCO3)n2)cc1 (stereo not given)	107% (inactive)
Cc1cc(Nc2ccc(C(=O)O)cc2)n2nc(C)nc2n1	96.5% (inactive)
O=C(CSc1nnnn1C1CCCCC1)N1CCc2ccccc21	82.5% (inactive)
Cc1cc(C)c2c(n1)nn1c(N3CCN(c4cccc(Cl)c4)CC3)cc(C)nc21	83.5% (inactive)
CC(=O)NC(Cc1cc(C)ccc1C)C(=O)N1CCN(C(=O)Nc2ccc(C(C)=O)cc2)CC1 (stereo not given)	101% (inactive)
Cc1nnc(SCCn2c(N3CC(C)CC(C)C3)nc3c2c(=O)n(C)c(=O)n3C)s1 (stereo not given)	99.5% (inactive)
CC(C)CCNC(=O)NC(=O)CN1C(=O)NC2(CCCCC2)C1=O	120% (inactive)
COc1ccc(C(=O)Nc2cccc(-c3nc4ncccc4o3)c2C)cc1OC	122% (inactive)
Cc1ccc(S(=O)(=O)NCC2CCC(C(=O)NCCCN3CCOCC3)CC2)cc1 (stereo not given)	93% (inactive)
Cc1ccc(NC(=O)CSc2nnc(-c3ccncc3)n2C)cc1C	117% (inactive)
O=C(OCC#CCSc1nnc(-c2ccncc2)o1)c1cccs1	102% (inactive)
O=C(NCc1cccnc1)C1c2ccccc2C(=O)N1Cc1ccco1 (stereo not given)	91% (inactive)
CCc1nnc(NC(=O)CSc2nnc3scc(-c4ccc(C)cc4)n23)s1	95.5% (inactive)
CC(C)(C)C(=O)Oc1cc(N)n(S(=O)(=O)c2ccccc2)n1	101% (inactive)

SMILES	Her2 level
Cc1cnc(NC(=O)CSc2nc3ccccc3c(=O)[nH]2)s1	93.5% (inactive)
O=C(CCN1C(=O)c2ccccc2C1=O)OCN1C(=O)c2ccccc2C1=O	108% (inactive)
CCOC(=O)CNC(=O)c1c(C)nn(-c2ccccc2)c1Cl	86.5% (inactive)
COc1ccc(NC(=O)CN2CCN(CC(=O)Nc3cc(OC)cc(OC)c3)CC2)cc1	96.5% (inactive)
CCCn1nc(NS(=O)(=O)c2ccccc2)c2cc3ccccc3nc21	94.5% (inactive)
CCOC(=O)C1=C(C)NC(C)=C(C(=O)OCC)C1c1cc(N)ccc1OC(F)F	108% (inactive)
CC1=C(C(=O)OCc2ccccc2)C(c2ccc(C)o2)C2=C(CCCC2=O)N1 (stereo not given)	88% (inactive)
O=C(Nc1ccccc1-c1ccccc1)NC1CCN(CC(=O)N2CCOCC2)CC1	103% (inactive)
CCN(C1CCCCC1)S(=O)(=O)c1ccc(OC)c(C)c1	108% (inactive)
Cc1ccccc1N(C)S(=O)(=O)c1ccc2[nH]cc(C(=O)NCC3CCCO3)c(=O)c2c1 (stereo not given)	71% (inactive)
COc1ccc(N2C(=O)CC(N3CCN(c4ccccc4F)CC3)C2=O)cc1 (stereo not given)	98% (inactive)
COc1cc(OC)cc(-n2nnnc2SCC(=O)N2CCCC2)c1	79% (inactive)
O=C(O)c1cc(Cl)c(Cl)cc1C(=O)N1CCCC1	100% (inactive)
Nn1c(CSc2nc3ccccc3o2)nnc1CSc1nc2ccccc2o1	94.5% (inactive)
CN=C1CC(C)(C)CC(=O)/C1=C(/O)CCC(=O)NC	84% (inactive)
CCOC(=O)c1ccc(NC(=O)c2ccc(NS(C)(=O)=O)cc2)cc1	83% (inactive)
CCN(CC)CCCN(Cc1cc2cc(OC)ccc2[nH]c1=O)C(=O)Nc1ccccc1	73% (inactive)
O=C(COC(=O)CCC(=O)c1cccs1)NCc1ccco1	109% (inactive)
O=C(Cn1cnc2ccccc2c1=O)NCCC(=O)N1CCN(Cc2ccccc2)CC1	90% (inactive)
CC(C)C(c1nnnn1CC1CCCO1)N1CCN(Cc2ccc3c(c2)OCO3)CC1 (stereo not given)	82.5% (inactive)

Source: PubChem BioAssay
